Pol eta inh: blocks human DNA polymerase eta activity; Q9Y253; recombinant Pol eta, fluorescent DNA replication assay; Potency, µM (top dose mostly 114 µM), inactives show at the top dose activity change, negative = inhibition, most hits filed as inhibitors; 390,000 compounds, 1.2% hits; AID 588591; also: potency is read from the fitted curve at half-maximal effect; % is scaled to controls: 0 for no effect and ±100 for the full control effect
Target sequence (Q9Y253 whole entry, looked up): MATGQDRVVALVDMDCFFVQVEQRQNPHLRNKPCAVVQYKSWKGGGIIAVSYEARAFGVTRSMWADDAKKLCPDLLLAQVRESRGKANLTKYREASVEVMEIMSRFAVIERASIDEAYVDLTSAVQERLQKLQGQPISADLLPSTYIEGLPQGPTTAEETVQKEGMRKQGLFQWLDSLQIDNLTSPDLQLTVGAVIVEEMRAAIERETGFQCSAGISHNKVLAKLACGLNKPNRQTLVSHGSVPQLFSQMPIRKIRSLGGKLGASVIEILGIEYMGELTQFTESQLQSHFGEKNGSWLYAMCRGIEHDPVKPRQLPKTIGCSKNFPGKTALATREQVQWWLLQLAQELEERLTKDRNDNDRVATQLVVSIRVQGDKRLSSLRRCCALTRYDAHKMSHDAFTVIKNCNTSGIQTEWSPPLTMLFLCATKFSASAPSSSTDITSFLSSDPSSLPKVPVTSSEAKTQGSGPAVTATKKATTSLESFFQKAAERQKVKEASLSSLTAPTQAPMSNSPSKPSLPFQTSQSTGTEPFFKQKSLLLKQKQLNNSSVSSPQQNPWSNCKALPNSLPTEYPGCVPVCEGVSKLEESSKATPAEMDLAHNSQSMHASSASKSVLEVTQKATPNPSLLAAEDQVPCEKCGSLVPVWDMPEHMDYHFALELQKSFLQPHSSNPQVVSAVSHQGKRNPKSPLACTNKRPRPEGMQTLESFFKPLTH
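Pol eta at 10 nM preincubated with compounds 15 min at room temperature; reaction started with fluorescent substrate (50 nM final) and read kinetically at 0 and 10 min.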
POLI inh: blocks human DNA polymerase iota activity | Q9UNA4 | Pol iota fluorescent replication assay, 10 min | Potency, µM (doses to about 115 µM), without a hit: at the highest dose activity, negative = inhibition, actives largely listed as inhibitors | 390,000 compounds, 1% hits | AID 588590; also: potency is read from the fitted curve at half-maximal effect
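Fluorescent replication assay read twice, at 0 min and 10 min after adding 50 nM (final) substrate. Enzyme (10 nM) and compounds were first incubated 15 min at room temperature; enzyme-free buffer wells were negative controls.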
Pol kappa inh: DNA polymerase kappa (human) inhibition. Q9UBT6. purified Pol kappa, fluorescent DNA synthesis assay, 10 min. Potency, µM (doses to about 107 µM), for the others: at the top dose activity, negative = inhibition, hits mostly inhibitors. 400,000 compounds, 0.53% hits; also: potency is read from the fitted curve at half-maximal effect; % is scaled to controls: 0 for no effect and ±100 for the full control effect
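50 nM final substrate added after 15 min RT preincubation of 10 nM Pol kappa with compound; fluorescence read at 0 and 10 min.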
POLB inh: blocks human DNA polymerase beta activity | 340,000 compounds, 1.3% hits | Pol beta primer extension/strand displacement, fluorescence kinetic | AID 485314 | Potency, µM (doses to about 114 µM), for inactives: top-dose activity change, negative = inhibition, most hits filed as inhibitors | P06746; also: potency is read from the fitted curve at half-maximal effect; % is scaled to controls: 0 for no effect and ±100 for the full control effect
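Curves were derived by four-parameter Hill fits of normalized qHTS data. The kinetic fluorescent primer-extension read was taken at 0 and 10 min after 50 nM substrate, following a 15 min room-temperature preincubation of 10 nM enzyme with compounds.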
12-LOX inh: inhibitors of human 12S-lipoxygenase ALOX12 | 580,000 compounds, 1.1% hits | P18054 | purified 12hLO, xylenol orange hydroperoxide absorbance | Potency, µM (highest dose often 108 µM), inactives show at the highest dose activity change, negative = inhibition, hits mostly inhibitors | AID 1671190; also: potency is read from the fitted curve at half-maximal effect; % is scaled to controls: 0 for no effect and ±100 for the full control effect
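Purified human 12hLO at 150 nM in 25 mM Hepes, 0.01% Triton X-100, pH 7.0, preincubated 15 min at room temperature with compound. Reaction started with 40 uM arachidonic acid, 30 min at room temperature. Hydroperoxide measured by Fe-xylenol orange, 573/405 nm absorbance ratio.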
PI5P4Ka inh: blocks human PI5P4K alpha kinase activity | AID 652105 | 330,000 compounds, 1.2% hits | max response, % | P48426 | PI5P4Kalpha enzyme, ADP-Glo luminescence, 60 min; active compounds read low; active = max response of -50% or lower; inconclusive = between -30% and -50%; inactive = -30% or higher; also: value at the top dose of about 77 µM; % is scaled to controls: 0 for no effect and ±100 for the full control effect
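Controls without substrate or without enzyme flank wells where PI5P4Kalpha converts substrate using 5 microM ATP (final). Incubation lasts 60 minutes at room temperature; ADP formed is read by ADP-Glo luminescence.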
* hit, by the source's call; ? = inconclusive; / = not tested or not shown; ! = not active in a repeat; [ ] = dose if it differs, or a comment. Only some compounds are listed: those with a hit (about 2.9% of all), similar ones and a draw of the others. Unless noted, calls follow the shape of the dose curve; as a rule, active = well fitted inhibition curve with a large enough effect; inconclusive = small, poorly fitted or top-dose-only effect, or another doubt; inactive = no such curve, though single readings can be large or run the other way.

SMILES	Pol eta inh	POLI inh	Pol kappa inh	POLB inh	12-LOX inh	PI5P4Ka inh
COc1ccc(C(=O)Oc2ccc(/C=N/Nc3ccc(Cl)c(C(=O)O)c3)cc2OC)cc1	79.4µM*	9.1%	-28.2%	?	?	1.9
O=Nc1nc2ncccn2c1-c1ccccc1	-4.7%	22.4µM*	-16.4%	/	-11.5%	1.4
Nc1cc2c3c(cccc3c1)C(=O)N(CCN1CCCC1)C2=O	1.9%	35.5µM*	-39.9%	25.1µM*	7.7%	-1.1
Cc1cc(C2=NNC(=NCCc3ccccc3)SC2)c(C)n1CC1CCCO1 (configuration not stated)	-15.0%	60.0%	7.2%	2.7%	?	-18.5
CNc1snc(C)c1C(=O)N(C)CCOc1ccccc1Cl	/	/	/	/	1.0%	/
COc1ccc(NC(=O)c2cc(OC)c(OC)c(OC)c2)cc1NS(C)(=O)=O	/	/	/	/	-2.6%	/
O=C(c1ccc(Cl)cc1)N1CC(CO)C2(CCNCC2)C1 (configuration not stated)	/	/	/	/	39.8µM*	/
CCOC(=O)c1ccc(N=c2ssnc2Cl)cc1	-2.8%	37.4%	4.3%	6.7%	2.24µM*	-79.4*
Cc1ccc(S(=O)(=O)NN(Cc2ccccc2)Cc2ccccc2)cc1	-22.5%	/	/	/	15.8µM*	3.9
Cc1ccc(N=Cc2cccc(O)c2O)c(C)c1	/	3.55µM*	20µM*	10µM*	-21.1%	/
CCOc1cccc(=O)c2c(C)n(C)c(C)c12	?	22.4µM*	?	?	?	/
CCOc1cc(CNc2ccc(O)cc2)cc(Br)c1OCc1ccccc1F	-24.4%	-101.2%	-4.3%	-13.8%	/	4.1
COC(=O)CN(Cc1cccs1)C1CC1	/	/	/	/	-15.4%	/
CCCCn1c(=O)[nH]c(=O)c2c1nc(-c1ccccn1)n2CCOC	/	/	/	/	-4.9%	/
O=C(CN(CC(=O)Nc1ccc(F)cc1)CC(=O)Nc1ccc(F)cc1)Nc1ccc(F)cc1	/	/	/	/	12.6µM*	/
CCOc1cc(/C=C2/C(=O)ON=C2C)cc(Br)c1O	?	-25.5%	-5.6%	3.1%	?	-66.8*
COc1cc2sc3cc(NCc4ccc(C)o4)ccc3c(=O)c2cc1OC	-22.4%	22.4µM*	79.4µM*	/	?	-9.3
Cc1oc2ccc(NS(=O)(=O)c3ccccc3)cc2c1C(=O)O	/	/	/	/	15.1%	/
CC1=C(C(=O)OCc2ccccc2)C(c2ccccc2[N+](=O)[O-])NC(=O)N1C (configuration not stated)	-21.2%	36.5%	-8.0%	1.4%	15.8µM*	1.4
N#Cc1c(-c2ccccc2)nc(SCC(=O)N(c2ccccc2)c2ccccc2)[nH]c1=O	?	-18.7%	-7.3%	-17.5%	-18.5%	?
CCOC(=O)C1=C(C)N=c2s/c(=C\c3ccc(O)c([N+](=O)[O-])c3)c(=O)n2C1c1ccccc1OC (configuration not stated)	8.1%	?	-22.5%	1.0%	?	?
COc1ccccc1N1CCN(C(=O)Nc2cn(CC(C)C)c(=O)c3ccccc23)CC1	-11.7%	64.9%	-20.9%	30.8%	-12.0%	/
CC1CCN(C2=C(NS(=O)(=O)c3ccc(Br)cc3)C(=O)c3ccccc3C2=O)CC1	-11.8%	7.08µM*	-16.7%	34.6%	-28.8%	-2.6
CCc1noc2ncnc(N3CCCC(C(=O)NCc4ccccc4Cl)C3)c12 (configuration not stated)	/	/	/	/	-28.8%	/
O=C(CCl)N1CCN2C(=O)c3ccccc3C12c1ccc(Cl)cc1 (configuration not stated)	79.4µM*	68.9%	1.9%	-21.2%	0.0%	-7.3
SMILES	Pol eta inh	POLI inh	Pol kappa inh	POLB inh	12-LOX inh	PI5P4Ka inh
Cc1noc(C)c1-c1cc2c(cc(C)n2CCN(C)C)c(-c2ccccc2)n1	/	/	/	/	-5.9%[176 µM]	/
COc1ccccc1CNC(=O)C1CCN(C2=NS(=O)(=O)C(c3ccc(C)c(C)c3)=C2C)CC1	-2.8%	89.1µM*	-2.4%[60.1 µM]	?	-2.6%	/
Cc1ccccc1NC(=O)COC(=O)c1cc(C(C)C)nc2ccccc12	/	/	/	/	35.5%	/
O=C(Nc1ccc(S(=O)(=O)NC2=NCCCCC2)cc1)C1COc2ccccc2O1 (configuration not stated)	-9.3%	9.3%	-9.1%	-27.7%	4.9%	4.8
CCCS(=O)(=O)N1CCN(c2ccc(N3CCOCC3)nn2)CC1	/	/	/	/	-1.1%	/
Cc1ccc(-c2cc(C(=O)O)c3ccccc3n2)cc1C	/	/	/	/	-36.0%	/
CCSc1oc(-c2ccccc2)nc1S(=O)(=O)c1ccc(F)cc1	/	/	/	/	10µM*	/
COc1cc2nc(CC(O)c3nc4cc(OC)c(OC)cc4[nH]3)[nH]c2cc1OC (configuration not stated)	/	3.16µM*	10µM*	/	/	/
O=C(N/N=C1/CC2CCC1C2)c1cc2ccccc2cc1O (configuration not stated)	-3.9%	6.2%	-9.2%	-24.1%	3.9%	-56.0*
O=S(=O)(O)c1cc(O)c2c(O)c(N=Nc3cc(Cl)ccc3O)c(S(=O)(=O)O)cc2c1	35.5µM*	22.4µM*	15.8µM*	31.6µM*	/	-76.1*
Cc1cc(Cl)ccc1OCC(=O)NC1CCN(C(C)C)CC1	/	/	/	/	-41.7%	/
O=C(Nc1nc2c(F)cccc2s1)c1ccc(S(=O)(=O)N2CCCc3ccccc32)cc1	-15.9%	38.4%	-6.8%[60.1 µM]	-10.2%	0.0%	/
Cc1ccc(C(=O)N2CCCN(c3cc(-c4ccc(C)c(C)c4)[nH]n3)CC2)cc1C	/	/	/	/	8.2%	/
Cc1nc(-c2ccc(CNC(=O)NCc3ccccc3)s2)cs1	/	/	/	/	-6.8%	/
O=C(Nc1c(NC2CCCC2)c2ccccc2oc1=O)c1ccc(C(F)(F)F)cc1	/	/	/	/	-1.0%	/
COc1cc(C(c2c(C)[nH][nH]c2=O)c2c(C)[nH][nH]c2=O)ccc1OC(=O)c1ccccc1OC	7.6%	?	5.8%	-0.6%	-10.8%	/
O=C1NC(=Nc2cccc(O)c2)S/C1=C\c1cccc([N+](=O)[O-])c1	?	56.6%	-20.9%	-14.7%	-26.9%	-69.8*
Cc1cccc(/C=N/Nc2ccc(Cl)c(Cl)c2)c1	/	/	/	/	5.62µM*	/
NS(=O)(=O)c1ccc(NC(=S)Nc2ccc(S(=O)(=O)N3CCCC3)cc2)cc1	8.1%	12.8%	-15.9%	-17.3%	4.6%	3.4
O=C(O)COc1cccc(/C=C2/SC(=S)N(Cc3ccccc3)C2=O)c1	79.4µM*	?	-42.3%	?	?	-1.1
CCOC(=O)Cc1cn2c(=O)cc(CSCC(=O)Nc3ccc(C)c(C)c3)nc2s1	89.1µM*	?	-20.3%	?	5.1%	-28.4
COc1ccc(-c2noc([C@@H]3CCCN3C(=O)c3ccc(C#N)cc3)n2)cc1OC	/	/	/	/	25.1µM*	/
CCNS(=O)(=O)c1cc(C(=O)NC(C)COC)ccc1OC (configuration not stated)	/	/	/	/	33.1%	/
N#CCCn1cc(C(=O)Nc2ccccc2)c(-c2cccs2)n1	/	/	/	/	-6.4%	/

Source: PubChem BioAssay
